Potency data for 13 molecules are collected here from PubChem BioAssay AID1345085 (National Center for Advancing Translational Sciences (NCATS), 2018).

Records with an inconclusive call do not appear. Calls of active or inactive are those of the source. The call rests on the fitted dose curve; in most records, active means well fitted cell-killing curve with a large enough effect; inconclusive means small, poorly fitted or top-dose-only effect, or effect the other way; inactive means no such curve, though single readings can be large or run the other way.
Potency means the concentration at half of the fitted maximal effect.

For the test, the system named is Es-2. The experiment in a line: Confirmatory qHTS for gynecologic anti-cancer compounds from libraries of approved drugs and bioactive compounds. Further: nearly all actives have a fitted effect of over 55% in size. The settings on record: gynecologic cancer cell panel viability, ATPlite luminescence, 48 h; series mostly up to 57.6 µM. The method in brief: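 ATP-based luminescent viability (ATPlite) after 48 h drug treatment at 37 °C, 5% CO2, across 57.5 uM–0.977 nM in 1:3 steps. Cells seeded at 1,000 per well 16 h beforehand; IC50 values computed, HEK 293T as selectivity control.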
Regarding `CCc1c2c(nc3ccc(OC(=O)N4CCC(N5CCCCC5)CC4)cc13)-c1cc3c(c(=O)n1C2)COC(=O)[C@]3(O)CC`, the Potency is 12.2 µM (active).
Turning to `NS(=O)(=O)c1ccc(Nc2nc(OCC3CCCCC3)c3[nH]cnc3n2)cc1`, the Potency entry is “inactive”.
Turning to `Nc1nc(=S)c2[nH]cnc2[nH]1`, the Potency was 3.43 µM (active).
In the case of `Cc1ccc(C(=O)Nc2cccc(C(F)(F)F)c2)cc1-c1ccc2nc(NCCN3CCOCC3)ncc2c1` it was 5.44 µM (active); in that of `Cc1ccccc1C(OCCN(C)C)c1ccccc1` (stereo not drawn), “inactive”.
Next, `CCC1C(=O)N(C)c2cnc(Nc3ccc(C(=O)NC4CCN(C)CC4)cc3OC)nc2N1C1CCCC1` (stereo not drawn): 0.0611 µM (active); `O=C(CCCCCCNC(=O)c1cnc(N(c2ccccc2)c2ccccc2)nc1)NO`: 13.7 µM (active).
In the case of `CC[C@]1(O)C[C@H]2CN(CCc3c([nH]c4ccccc34)[C@@](C(=O)OC)(c3cc4c(cc3OC)N(C=O)[C@H]3[C@@](O)(C(=O)OC)[C@H](OC(C)=O)[C@]5(CC)C=CCN6CC[C@]43[C@@H]65)C2)C1` it was 0.432 µM (active); in that of `O=C(NOC[C@H](O)CO)c1ccc(F)c(F)c1Nc1ccc(I)cc1F`, 0.344 µM (active).
For `Cn1cc(-c2ccc3ncc(Cc4ccc5ncccc5c4)n3n2)cn1`, the Potency entry was “inactive”.
Next, `Cc1cnc(Nc2ccc(OCCN3CCCC3)cc2)nc1Nc1cccc(S(=O)(=O)NC(C)(C)C)c1`: 8.63 µM (active).
In the case of `NCCOc1cc(C(=O)Nc2cc(OCCN)c3ccccc3n2)nc(C(=O)Nc2cc(OCCN)c3ccccc3n2)c1`, the Potency entry is “inactive”.
Turning to `CCS(=O)(=O)N1CCN(c2ccc(Nc3ncc(C(N)=O)c(NC4CC4)n3)cc2)CC1`, the Potency result was “inactive”.
